# Source: PubChem BioAssay (EPA / NIEHS)
# Inconclusive results are not listed. Calls of active or inactive are those of the source. The calls were made as follows, unless noted: active = hit-call score of the fitted dose curve at least 0.9, where 1 is the maximum; inconclusive = response in the unintended direction; inactive = score below 0.9.
# How the values were obtained:
# [1] = read-out: Cytochrome P450 (CYP24A1_1), CYP24A1 (gene 1591); experiment: LTEA_HepaRG_CYP24A1_1: Life Technologies and Expression Analysis (LTEA) Assay for Cytochrome P450 (CYP24A1_1) using HepaRG (AID 2283671; active = hit-call score of the fitted dose curve at least 0.9, where 1 is the maximum; inactive = score below 0.9); details: mRNA level, 48 h; actives raise or lower the signal
# Method in brief: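 Differentiated human HepaRG cells in serum-free induction medium, exposed 48 h in duplicate to eight half-log concentrations from 100 uM top, 0.5% DMSO. Transcript measured by TaqMan qRT-PCR, normalised to ACTB, GAPDH, POLR2A; bidirectional fitting versus DMSO.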
# [2] = Tanguay_ZF_120hpf_ActivityScore_legacy: (Legacy) Oregon State University Tanguay Lab 120 Hour Post-fertilization zebrafish Assay Score for Activity (AID 2283742);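 as to AC50: dechorionated Tropical 5D wild-type zebrafish embryos held singly per well; static exposure from 6 hpf until 120 hpf at 28 °C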
# Method in brief: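 Dechorionated Tropical 5D embryos, one per well from 6 hpf, statically exposed to 120 hpf at 28 °C in 0.64% DMSO. Mortality and malformations scored binary by brightfield microscopy; activity score combines 18 endpoints, fitted positively versus DMSO.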
# [3] = Tanguay_ZF_120hpf_TR_legacy: (Legacy) Oregon State University Tanguay Lab 120 Hour Post-fertilization zebrafish Assay for Touch Response (AID 2283667)
# Method in brief: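 Tropical 5D wild-type zebrafish embryos statically exposed to 120 hpf at 28°C, sealed and dark-covered, 0.64% DMSO final; touch response scored as present/absent by brightfield microscopy at 120 hpf. Trimethyltin chloride 5 uM positive control; dead embryos not scored.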
# [4] = CCTE_Padilla_ZF_144hpf_TERATOSCORE: (Legacy) CCTE's 144 Hour Post-fertilization zebrafish Assay Teratoscore, Padilla Lab (AID 2283679; active = hit-call score of the fitted dose curve at least 0.9, where 1 is the maximum; inactive = score below 0.9;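 as to AC50: zebrafish embryos with chorions exposed by immersion from 6-8 hpf to 5 dpf with daily renewal; teratogenicity score from eye scoring of death hatching and malformations at 144 hpf; higher score means more developmental defects relative to DMSO baseline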)
# Method in brief: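 Larvae scored by eye at 144 hpf for death, hatching and malformations after a day in clean Hanks'. Before that, daily-renewed exposure at 80 uM (0.4% DMSO, 26C) from roughly 6-8 hpf through 5 dpf, 4 embryos per chemical.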
# [5] = STM_H9_OrnithineISnorm_perc: Stemina devTOX quickPredict H9 human embryonic stem cell (hESC)-based Assay for Ornithine (ORN) Metabolite Biomarker, Normalized (AID 2283712; active = hit-call score of the fitted dose curve at least 0.9, where 1 is the maximum; inactive = score below 0.9;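 also: ornithine released into spent medium during last day measured by mass spectrometry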)
# Method in brief: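 H9 human embryonic stem cells kept pluripotent receive test chemical over 72 h, refreshed daily by media exchange. Media from the closing 24 h is deproteinized and analysed by UPLC-HRMS on an amide column; ornithine signal is scaled to labelled standard and vehicle.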
# [6] = STM_H9_CystineISnorm_perc: Stemina devTOX quickPredict H9 human embryonic stem cell (hESC)-based Assay for Cystine (CYSS) Metabolite Biomarker, Normalized (AID 2283713; active = hit-call score of the fitted dose curve at least 0.9, where 1 is the maximum; inactive = score below 0.9)
# Method in brief: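 H9 hESC, pluripotent; compound 72h, re-dosed q24h with medium change. Last-24h medium → 40% acetonitrile deproteinization → UPLC-HRMS. CYSS area / C13-CYSS standard, then % of 0.1% DMSO median.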
# [7] = STM_H9_OrnCyssISnorm_ratio: Stemina devTOX quickPredict H9 human embryonic stem cell (hESC)-based Assay for Ornithine (ORN):Cystine (CYSS) Ratio (AID 2283714)
# Method in brief: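 Undifferentiated H9 hESCs exposed 72 h, media and compound replaced every 24 h; final 24-h conditioned media deproteinized and analysed by UPLC-HRMS against C13 spike-ins. Value is the internal-standard-normalized ORN/CYSS ratio versus 0.1% DMSO.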
# [8] = CEETOX_H295R_MTT_cell_viability: Viability Assessment in the CeeTox HT-H295R MTT Assay (AID 2283718; active = hit-call score of the fitted dose curve at least 0.9, where 1 is the maximum; inactive = score below 0.9)
# Method in brief: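 Human H295R adrenal cells, prestimulated 48 h with 10 uM forskolin, were exposed 48 h to chemicals in 0.1% DMSO. Viability was measured in the same wells by MTT (0.5 mg/ml, 4 h, 37 C), absorbance 570/650 nm, as percent of controls.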
# [9] = system: Thyroperoxidase (TPO), gene 54314; experiment: CCTE_Simmons_AUR_rTPO: CCTE's Amplex UltraRed Assay for Thyroperoxidase (TPO) Inhibition, Simmons Lab (AID 2283662);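 also: potency for loss of signal meaning inhibition of peroxidase activity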
# Method in brief: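 Rat thyroid microsomes (5 ug protein) with 25 uM Amplex UltraRed and 300 uM H2O2 in 200 mM phosphate buffer, 30 min at 37C in dark; fluorescence 544/590 nm. Eight concentrations, 5 nM–87.5 uM final, 0.5% DMSO, triplicate biological replicates.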
# [10] = system: Thyroperoxidase (TPO), gene 445522; experiment: CCTE_Simmons_GUA_TPO: CCTE's Guaiacol Assay for Thyroperoxidase (TPO) Inhibition, Simmons Lab (AID 2283750)
# Method in brief: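 Porcine thyroid microsomes (25 ug) in 200mM potassium phosphate, preincubated 30 s at 37C with compound (8 concentrations, 5 nM–87.5 uM) and 35mM guaiacol; 1mM H2O2 starts reaction. Absorbance change at 450nm over first 80 s; loss of signal versus DMSO, three replicates.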
# [11] = molecular target: Luciferin 4-monooxygenase (Photinus pyralis) (UniProt P08659); experiment: CCTE_Simmons_QuantiLum_inhib_2: CCTE's Firefly Luciferase Inhibition Assay, Simmons Lab (AID 2283767)
# Method in brief: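 Luminescence loss relative to DMSO vehicle defines inhibition; detection reagent containing 150 uM D-luciferin and 147 uM dATP (final, pH 7.8) is injected immediately before each read. Enzyme is preincubated with an 8-point titration (5 nM–87.5 uM final) for 30 min at 37C.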
# [12] = ArunA_CellTiter_hNC: Viability Assessment in the ArunA Biomedical's Oris Neural Crest (hNC) Cell Migration Assay (AID 2283752)
# Method in brief: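 Cell titer was measured with the CellTiter Aqueous One reagent after 72 h of chemical dosing. Cells were H9-derived embryonic neural crest stem cells seeded on Matrigel, 60,000 per well, and given 16 h at 37C beforehand.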
# [13] = ArunA_Migration_hNP: ArunA Biomedical's Oris Neuroprogenitor (hNP) Cell Migration Assay (AID 2283754)
# Method in brief: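 Human H9-derived hNP1 neuroprogenitors on Matrigel with LIF/bFGF, plated around seeding stoppers for 16 h at 37C; stoppers removed at start of 72 h chemical exposure. Calcein-AM staining, fluorescence 494/517 nm in detection zone; loss-of-signal vs DMSO; cytochalasin D control.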
# [14] = ArunA_Migration_hNC: ArunA Biomedical's Oris Neural Crest (hNC) Cell Migration Assay (AID 2283755)
# Method in brief: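 Human H9-derived neural crest stem cells, 60,000/well on Matrigel, 16 h at 37C, then 72 h chemical exposure after seeding-stopper removal. Migration into detection zone read as calcein-AM fluorescence (ex494/em517), relative to DMSO.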
# [15] = ArunA_NOG_NeuriteLength: ArunA Biomedical's Neurite Outgrowth (NOG) Assay for Neurite Length (AID 2283757)
# Method in brief: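 Differentiated human H9-derived neurons were exposed for 48 h from seeding, then stained with Hoechst and βIII-tubulin. Automated high-content imaging gave total neurite length per valid neuron, counting processes >10 um. Loss of signal was scored versus DMSO.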
# [16] = ArunA_NOG_NeuritesPerNeuron: ArunA Biomedical's Neurite Outgrowth (NOG) Assay for Neurites Per Neuron (AID 2283758)
# Method in brief: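 Differentiated human H9-derived neurons exposed to chemicals for 48 h from seeding, then stained with Hoechst and βIII-tubulin/DyLight 488. Automated imaging counted neurites (processes >10 um) per valid neuron; loss of signal versus DMSO scored.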
# [17] = ArunA_NOG_BranchPointsPerNeurite: ArunA Biomedical's Neurite Outgrowth (NOG) Assay for Branch Points Per Neurite (AID 2283759)
# Method in brief: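 Automated image analysis traced neurites (processes >10 um) from valid cell bodies after Hoechst and βIII-tubulin staining. hNN cells from H9 embryonic stem cells, 48 h exposure. Fitted bidirectionally against DMSO.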
# Luciferin 4-monooxygenase (Photinus pyralis), sequence (P08659 whole entry, looked up): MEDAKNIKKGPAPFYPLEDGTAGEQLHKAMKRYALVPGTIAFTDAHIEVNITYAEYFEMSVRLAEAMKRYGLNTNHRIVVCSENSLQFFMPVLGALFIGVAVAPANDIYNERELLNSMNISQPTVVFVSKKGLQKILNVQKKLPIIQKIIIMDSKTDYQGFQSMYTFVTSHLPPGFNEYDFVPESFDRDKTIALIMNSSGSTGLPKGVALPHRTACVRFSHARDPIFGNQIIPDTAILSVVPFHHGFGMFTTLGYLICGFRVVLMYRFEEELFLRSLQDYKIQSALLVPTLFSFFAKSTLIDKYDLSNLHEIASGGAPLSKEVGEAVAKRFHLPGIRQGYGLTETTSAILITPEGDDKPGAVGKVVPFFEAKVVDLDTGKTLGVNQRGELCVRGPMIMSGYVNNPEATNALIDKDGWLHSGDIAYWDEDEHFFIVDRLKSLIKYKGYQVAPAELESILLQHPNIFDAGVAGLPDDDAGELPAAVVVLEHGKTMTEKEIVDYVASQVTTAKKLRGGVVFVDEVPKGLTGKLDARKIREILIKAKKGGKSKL
smiles,measurement,setting,value
Cc1ccc([N+](=O)[O-])cc1,outcome,[1],inactive
same,outcome,[2],inactive
CCC12COCN1COC2,outcome,[3],inactive
same,outcome,[4],inactive
same,outcome,[2],inactive
c1ccc(C2CO2)cc1 (configuration not stated),outcome,[3],inactive
same,outcome,[2],inactive
Clc1ccc(C(c2ccc(Cl)cc2)C(Cl)Cl)cc1,AC50,[4],20.3 µM (active)
same,outcome,[5],inactive
same,outcome,[6],inactive
same,outcome,[7],inactive
same,outcome,[2],inactive
CC(C)N(Cc1ccccc1)C(=O)C(C)(C)C,outcome,[3],inactive
same,outcome,[8],inactive
same,outcome,[2],inactive
c1ccc2c(c1)oc1ccccc12,outcome,[3],inactive
same,outcome,[2],inactive
ClC1=C(Cl)C2(Cl)C3C(Cl)C=CC3C1(Cl)C2(Cl)Cl (configuration not stated),outcome,[1],inactive
same,AC50,[4],3.23 µM (active)
same,outcome,[2],inactive
C1=Cc2cccc3cccc1c23,outcome,[1],inactive
same,outcome,[2],inactive
CCC[CH2][Sn]([Cl])([CH2]CCC)[CH2]CCC,outcome,[3],inactive
same,AC50,[4],0.0309 µM (active)
same,AC50,[5],0.519 µM (active)
same,AC50,[6],0.546 µM (active)
same,AC50,[7],0.497 µM (active)
same,AC50,[2],317 nM (active)
ClCCOCCCl,outcome,[3],inactive
same,outcome,[2],inactive
CS(=O)(=O)NC(=O)c1cc(Oc2ccc(C(F)(F)F)cc2Cl)ccc1[N+](=O)[O-],outcome,[3],inactive
same,AC50,[4],0.128 µM (active)
same,outcome,[2],inactive
Cn1cc(-c2ccccc2)c(=O)c(-c2cccc(C(F)(F)F)c2)c1,AC50,[4],57 µM (active)
same,AC50,[5],0.0803 µM (active)
same,outcome,[6],inactive
same,outcome,[7],inactive
same,outcome,[8],inactive
same,outcome,[2],inactive
CC(C)(C)C(O)(CCc1ccc(Cl)cc1)Cn1cncn1 (configuration not stated),AC50,[4],52 µM (active)
same,AC50,[5],79.1 µM (active)
same,AC50,[6],30.1 µM (active)
same,AC50,[7],45 µM (active)
same,outcome,[8],inactive
same,outcome,[2],inactive
CN(C)c1ccccc1,AC50,[9],22.7 µM (active)
same,outcome,[3],inactive
same,outcome,[2],inactive
same,AC50,[10],23.7 µM (active)
same,outcome,[11],inactive
O=[N+]([O-])C(Br)(CO)CO,outcome,[3],inactive
same,outcome,[1],inactive
same,outcome,[2],inactive
CCCSC(=O)N(CCC)CCC,outcome,[3],inactive
same,outcome,[2],inactive
N#CC(Br)Br,outcome,[3],inactive
same,outcome,[4],inactive
same,outcome,[2],inactive
C[N+](C)(C)CC1CO1 (configuration not stated),outcome,[3],inactive
same,AC50,[5],21 µM (active)
same,AC50,[6],11 µM (active)
same,AC50,[7],16.5 µM (active)
same,outcome,[2],inactive
OCCCBr,outcome,[3],inactive
same,outcome,[4],inactive
same,outcome,[5],inactive
same,outcome,[6],inactive
same,outcome,[7],inactive
same,outcome,[2],inactive
CCCCCOC(=O)c1ccccc1C(=O)OCCCCC,outcome,[3],inactive
same,AC50,[4],4.55 µM (active)
same,outcome,[5],inactive
same,AC50,[6],19.8 µM (active)
same,AC50,[7],21.9 µM (active)
same,outcome,[8],inactive
same,outcome,[2],inactive
O=P(OCCCl)(OCCCl)OCCCl,outcome,[12],inactive
same,outcome,[13],inactive
same,outcome,[14],inactive
same,outcome,[15],inactive
same,outcome,[16],inactive
same,outcome,[17],inactive
